Where two headings read alike, the source gives them in different places.

For 19 molecules, potency estimated from few doses results are on record in paper PMC11062922 (Nature Chemical Biology, 2023).

Holding throughout (design): species or system human, MV4-11 + K-562 + COLO205 + SK-N-BE2 + OVCAR-8
One experiment concerns CDK12. To be noted: read-out: apparent Kd, compound concentrations: 100 nM and 1000 nM (sheet 'Samples'), n = 1.
For the next experiment, the system named is CDK4. The conditions noted are these: read-out: apparent Kd, compound concentrations: 100 nM and 1000 nM (sheet 'Samples'), n = 1.
Another experiment relates to PIM3. The conditions noted are these: read-out: apparent Kd, compound concentrations: 100 nM and 1000 nM (sheet 'Samples'), n = 1.
In a further experiment the test system is ADRBK1. To be noted: read-out: apparent Kd, n = 1.
For the next experiment, the system named is MDN1. The conditions noted are these: read-out: apparent Kd, n = 1.
A further experiment deals with PLK1. The conditions noted are these: read-out: apparent Kd, compound concentrations: 100 nM and 1000 nM (sheet 'Samples'), n = 1.
A further experiment relates to EPHA7. To be noted: read-out: apparent Kd; compound concentrations: 100 nM and 1000 nM (sheet 'Samples'), CATDS: 1.2240200797628401E-2; n = 1.
For another experiment, the system named is GRK6. The conditions noted are these: read-out: apparent Kd, n = 1.
For the next experiment, the system named is PYGL. To be noted: read-out: apparent Kd; compound concentrations: 100 nM and 1000 nM (sheet 'Samples'), CATDS: 1.35129561389799E-2; n = 1.
Another experiment has as its system RIPK3. The conditions noted are these: read-out: apparent Kd; compound concentrations: 100 nM and 1000 nM (sheet 'Samples'), CATDS: 1.26623913156397E-2; n = 1.
The test system of the next experiment is NEK1. The conditions noted are these: read-out: apparent Kd; compound concentrations:100 nM and 1000 nM (sheet 'Samples'); n = 1.
In another experiment the test system is PRKCZ. The conditions noted are these: read-out: apparent Kd; compound concentrations:100 nM and 1000 nM (sheet 'Samples'); n = 1.
In a further experiment the test system is CAMK2G. To be noted: read-out: apparent Kd; compound concentrations: 100 nM and 1000 nM (sheet 'Samples'), CATDS: 2.3496297830239501E-2; n = 1.
For the next experiment, the system named is MAP3K1. The conditions noted are these: read-out: apparent Kd, n = 1.
The test system of another experiment is ERN2. The conditions noted are these: read-out: apparent Kd; compound concentrations:100 nM and 1000 nM (sheet 'Samples'); n = 1.
Setting [1] is: compound concentrations:100 nM and 1000 nM (sheet 'Samples').

Consider `CCN(CC)Cc1ccc(Nc2nccc(-c3cnn4ncccc34)n2)cc1` [GW780056X], for which the results for the potency estimated from few doses in the experiment on CDK12 (CATDS: 2.2557982772038999E-2) and in the experiment with CDK4 (CATDS: 1.9618421656054302E-2) were 0.899 µM and 1.42 µM, respectively.
For the molecule `O=C(O)C(F)(F)F.O=c1[nH]ccc2nc(N[C@@H]3CCNC3)nc(Nc3ccc4c(c3)S(=O)(=O)CC4)c12` [GSK2181306A], the potency estimated from few doses in the experiment with PIM3 (CATDS: 5.1317659487183503E-2) was 0.0364 µM.
As to `COc1ccc(-c2cc3c(N)ncnc3o2)cc1` [GW642138X], the potency estimated from few doses in the experiment on ADRBK1 (compound concentrations: 100 nM and 1000 nM (sheet 'Samples'), CATDS: 0.10043155858125399) was 1.82 µM.
Regarding `Cl.Cl.NC(CNC(=O)c1cc(Br)c(-c2ccnc3[nH]ccc23)s1)c1ccccc1.NC(CNC(=O)c1cc(Br)c(-c2ccnc3[nH]ccc23)s1)c1ccccc1` (stereo not shown) [GSK1322949A], the potency estimated from few doses in the experiment with CDK4 (CATDS: 3.2269694765046902E-2) was 1.03 µM; in the experiment on MDN1 (compound concentrations: 100 nM and 1000 nM (sheet 'Samples'), CATDS: 2.3593450099353701E-2) it was 2.3 µM; in the experiment with PLK1 (CATDS: 2.70929722302506E-2), 1.55 µM.
Take `CCn1c(-c2cccnc2O)nc2cnccc21` [SB-736715]: the potency estimated from few doses in the experiment on EPHA7 is 2.08 µM; with GRK6 (compound concentrations: 100 nM and 1000 nM (sheet 'Samples'), CATDS: 1.19944612945155E-2), 2.19 µM; in the experiment with PIM3 (CATDS: 1.44947330035029E-2), 1.39 µM; in the experiment on PYGL, 1.63 µM; in the experiment with RIPK3, 1.9 µM.
As to `Cc1cc(-c2ccnc(Nc3cccc(C#N)c3)n2)cc(C)c1O` [GSK1440913A], the potency estimated from few doses in the experiment on ADRBK1 (compound concentrations: 100 nM and 1000 nM (sheet 'Samples'), CATDS: 7.8557926604231804E-2) was 1.43 µM.
Take `CC(C)Oc1ccc2c(-c3ccnc(Nc4ccc(N5CCN(C)CC5)cc4)n3)cnn2n1` [GW696155X]: the potency estimated from few doses in the experiment with NEK1 is 1.13 µM.
With `COc1cc(Nc2nccc(N3CCC(NC(=O)c4cccc(NC(C)=O)c4)C3)n2)cc(OC)c1OC` (stereo not shown) [GSK1379754A], the potency estimated from few doses in the experiment with PIM3 (CATDS: 9.0008616948043199E-2) is 1.47 µM.
Take `CC(C)Nc1cc(-c2ccc3c(N)n[nH]c3c2)nc(N)n1` [GSK2221681A]: the potency estimated from few doses in the experiment with PRKCZ was 1.52 µM.
As to `COc1cc[nH]c1/C=C1\C(=O)Nc2ccc(F)c(C#CC3(O)CCNCC3)c21.Cl` [RO0282986-001], the potency estimated from few doses in the experiment on CAMK2G was 0.154 µM.
`CNCc1ccc(-c2cc(-c3nc(-c4ccc(S(=O)(=O)C(C)C)cc4)cnc3N)on2)cc1` [VE-822]: the potency estimated from few doses with MAP3K1 (setting [1]) is 1.26 µM.
Consider `O=C(O)C(F)(F)F.O=C(O)C(F)(F)F.O=c1[nH]ccc2nc(N[C@@H]3CCCNC3)nc(Nc3ccc(S(=O)(=O)N4CCOCC4)cc3)c12.O=c1[nH]ccc2nc(N[C@@H]3CCCNC3)nc(Nc3ccc(S(=O)(=O)N4CCOCC4)cc3)c12` [GSK2177277A], for which, in the experiment on CDK4 (CATDS: 6.3800508588872503E-3), the potency estimated from few doses is 1.6 µM.
In the case of `NS(=O)(=O)c1ccc(NC=C2C(=O)Nc3ccc4ncsc4c32)cc1` [GW589933X], in the experiment on CDK12 (CATDS: 1.98005897918999E-2), the potency estimated from few doses is 1.01 µM.
Turning to `Nc1nccc(-c2ccc3c(N)n[nH]c3c2)n1` [GSK1034945A], the potency estimated from few doses in the experiment on PRKCZ was 1.83 µM.
On to `CC(C)N1CC(=O)N(C)c2cnc(Nc3cccc(S(=O)(=O)CCN4CCOCC4)c3)nc21` [BI00009348], for which the potency estimated from few doses in the experiment on MAP3K1 (compound concentrations: 100 nM and 1000 nM (sheet 'Samples'), CATDS: 5.2672429134220697E-2) was 1.56 µM.
On to `CCn1c(-c2nonc2N)nc2cncc(Br)c21` [SB-738004], for which the potency estimated from few doses in the experiment on PRKCZ was 0.544 µM.
As for `Cl.Cl.NCC(NCc1ccc(-c2ccnc3[nH]ccc23)s1)c1ccccc1.NCC(NCc1ccc(-c2ccnc3[nH]ccc23)s1)c1ccccc1` (stereo not shown) [GSK1321565A], the potency estimated from few doses in the experiment with GRK6 (setting [1]) is 1.6 µM.
For `Nc1nc(-c2ccc3c(N)n[nH]c3c2)cc(N2CCCC(NC(=O)c3ccccc3)C2)n1` (stereo not shown) [GSK2286775B], the potency estimated from few doses is 2.05 µM in the experiment on ADRBK1 (setting [1]), 1.58 µM in the experiment on ERN2 and 1.29 µM in the experiment with MDN1 (setting [1]).
Regarding `CCC(CC)(CC)n1cnc2c(N)ncnc21` [SKF-97620], the potency estimated from few doses with PLK1 (CATDS: 2.3248772158463601E-2) is 2.3 µM.
